Measured values: PubChem BioAssay
Activity calls are given as the source filed them.

How the values were obtained:
[1] = small molecules captured by biotinylated probe aFSTL3 – biochemical, small-molecule microarray, fluorescence 635/667, stem cell growth factor project, primary screen (AID 1064); conditions: higher = more signal;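 further: measures binding of the biotinylated anti-FSTL3 antibody to printed compounds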
[2] = binders from COS7 lysate, DM2A8 probe, primary screen, torsin A project, cell lysate, small-molecule microarray, fluorescence 635/667 (AID 1065); conditions: higher = more signal, COS7 lysate expressing mutant human TOR1A
[3] = small molecules captured by biotinylated probe aFGF2 – biochemical, small-molecule microarray, fluorescence 635/667, stem cell growth factor project, primary screen (AID 1067); conditions: higher = more signal;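 further: measures binding of biotinylated aFGF2 protein to printed compounds on slides; z-score merges feature fluorescence and signal-to-noise across triplicate slides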
[4] = small molecules captured by biotinylated probe aFGF10 – biochemical, small-molecule microarray, fluorescence 635/667, stem cell growth factor project, primary screen (AID 1071); conditions: higher = more signal;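 further: score merges 667 nm spot intensity and signal to noise from triplicate slides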
[5] = molecular target: Neurogenic locus notch homolog protein 2 (Homo sapiens) (UniProt Q04721); test: small molecules binding Notch2 protein – biochemical, small-molecule microarray, 635 nm fluorescence, stem cell growth factors, primary screen (AID 1073); conditions: higher = more signal
Sequence of Neurogenic locus notch homolog protein 2 (Homo sapiens) (Q04721 whole entry, looked up, canonical isoform): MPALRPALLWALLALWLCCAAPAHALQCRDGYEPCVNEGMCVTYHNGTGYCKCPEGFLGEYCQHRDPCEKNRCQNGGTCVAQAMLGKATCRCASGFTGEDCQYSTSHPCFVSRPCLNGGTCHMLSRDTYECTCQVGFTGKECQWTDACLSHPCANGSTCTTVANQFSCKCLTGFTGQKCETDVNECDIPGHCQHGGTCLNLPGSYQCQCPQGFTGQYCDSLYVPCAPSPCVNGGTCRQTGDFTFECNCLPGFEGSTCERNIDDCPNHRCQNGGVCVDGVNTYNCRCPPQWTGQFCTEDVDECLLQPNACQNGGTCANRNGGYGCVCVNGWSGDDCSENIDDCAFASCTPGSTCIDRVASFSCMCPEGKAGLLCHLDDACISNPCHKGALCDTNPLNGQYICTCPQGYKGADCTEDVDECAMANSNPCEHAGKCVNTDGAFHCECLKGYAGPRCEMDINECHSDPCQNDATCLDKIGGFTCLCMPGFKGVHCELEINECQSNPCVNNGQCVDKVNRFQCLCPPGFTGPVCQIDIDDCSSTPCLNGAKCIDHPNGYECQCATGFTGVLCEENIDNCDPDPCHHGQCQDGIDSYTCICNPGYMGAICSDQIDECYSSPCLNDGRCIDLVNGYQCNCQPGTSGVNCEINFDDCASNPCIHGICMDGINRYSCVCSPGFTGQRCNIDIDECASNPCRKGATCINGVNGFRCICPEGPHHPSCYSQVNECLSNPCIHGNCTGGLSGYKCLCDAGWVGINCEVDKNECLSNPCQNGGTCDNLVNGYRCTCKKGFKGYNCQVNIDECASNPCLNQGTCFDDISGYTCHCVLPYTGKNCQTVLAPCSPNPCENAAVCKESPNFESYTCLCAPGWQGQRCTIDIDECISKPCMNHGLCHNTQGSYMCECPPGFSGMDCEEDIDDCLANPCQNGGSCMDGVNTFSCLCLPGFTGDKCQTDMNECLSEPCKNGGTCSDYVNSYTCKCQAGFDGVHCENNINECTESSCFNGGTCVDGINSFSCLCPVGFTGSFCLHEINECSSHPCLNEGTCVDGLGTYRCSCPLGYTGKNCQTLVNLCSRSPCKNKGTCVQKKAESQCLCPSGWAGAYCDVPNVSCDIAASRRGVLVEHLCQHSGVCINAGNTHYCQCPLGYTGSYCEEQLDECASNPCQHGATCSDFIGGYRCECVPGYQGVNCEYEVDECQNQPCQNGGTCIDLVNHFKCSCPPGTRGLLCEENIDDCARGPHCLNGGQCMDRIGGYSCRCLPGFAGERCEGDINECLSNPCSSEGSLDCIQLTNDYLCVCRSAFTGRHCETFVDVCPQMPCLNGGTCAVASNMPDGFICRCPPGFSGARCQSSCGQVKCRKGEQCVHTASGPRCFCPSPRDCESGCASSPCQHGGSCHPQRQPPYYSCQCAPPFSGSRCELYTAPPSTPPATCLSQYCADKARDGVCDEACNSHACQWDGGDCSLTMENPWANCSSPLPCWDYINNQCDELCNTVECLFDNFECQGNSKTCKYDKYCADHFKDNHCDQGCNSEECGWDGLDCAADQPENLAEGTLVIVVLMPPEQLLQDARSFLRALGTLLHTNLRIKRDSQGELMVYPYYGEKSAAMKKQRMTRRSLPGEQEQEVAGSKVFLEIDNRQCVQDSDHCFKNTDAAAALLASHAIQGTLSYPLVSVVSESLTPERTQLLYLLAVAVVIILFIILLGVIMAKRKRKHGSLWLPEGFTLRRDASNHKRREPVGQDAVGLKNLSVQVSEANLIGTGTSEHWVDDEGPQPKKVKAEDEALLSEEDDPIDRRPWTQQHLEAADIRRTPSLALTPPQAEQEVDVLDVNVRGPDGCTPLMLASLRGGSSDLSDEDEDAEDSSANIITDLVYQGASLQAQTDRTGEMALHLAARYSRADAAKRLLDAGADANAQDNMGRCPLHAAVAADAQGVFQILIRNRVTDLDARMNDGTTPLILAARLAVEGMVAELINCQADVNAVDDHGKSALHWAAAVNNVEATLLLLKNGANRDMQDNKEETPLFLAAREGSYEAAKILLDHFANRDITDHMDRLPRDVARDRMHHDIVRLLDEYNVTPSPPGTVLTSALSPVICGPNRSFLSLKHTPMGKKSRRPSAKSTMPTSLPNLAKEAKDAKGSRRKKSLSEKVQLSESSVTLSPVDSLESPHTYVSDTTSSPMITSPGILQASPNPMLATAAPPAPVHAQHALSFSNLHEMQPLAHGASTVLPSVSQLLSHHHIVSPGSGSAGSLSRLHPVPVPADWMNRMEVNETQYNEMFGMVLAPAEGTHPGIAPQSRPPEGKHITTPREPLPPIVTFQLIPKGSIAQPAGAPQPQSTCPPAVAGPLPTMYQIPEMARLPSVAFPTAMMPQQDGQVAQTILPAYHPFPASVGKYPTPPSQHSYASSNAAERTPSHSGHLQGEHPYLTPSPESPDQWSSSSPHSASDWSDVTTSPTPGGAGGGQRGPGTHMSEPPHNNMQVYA

[6] = molecular target: Pro-neuregulin-1, membrane-bound isoform (Homo sapiens) (UniProt Q02297); test: small molecules binding neuregulin-1 protein – biochemical, small-molecule microarray, fluorescence 635/667, psychiatric disease protein project, primary screen (AID 1075); conditions: NRG1 binding, 635 nm fluorescence, higher = more signal;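 further: score combines 667 nm spot fluorescence with signal to noise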
Sequence of Pro-neuregulin-1, membrane-bound isoform (Homo sapiens) (Q02297 whole entry, looked up, the tested form may be a part, canonical isoform): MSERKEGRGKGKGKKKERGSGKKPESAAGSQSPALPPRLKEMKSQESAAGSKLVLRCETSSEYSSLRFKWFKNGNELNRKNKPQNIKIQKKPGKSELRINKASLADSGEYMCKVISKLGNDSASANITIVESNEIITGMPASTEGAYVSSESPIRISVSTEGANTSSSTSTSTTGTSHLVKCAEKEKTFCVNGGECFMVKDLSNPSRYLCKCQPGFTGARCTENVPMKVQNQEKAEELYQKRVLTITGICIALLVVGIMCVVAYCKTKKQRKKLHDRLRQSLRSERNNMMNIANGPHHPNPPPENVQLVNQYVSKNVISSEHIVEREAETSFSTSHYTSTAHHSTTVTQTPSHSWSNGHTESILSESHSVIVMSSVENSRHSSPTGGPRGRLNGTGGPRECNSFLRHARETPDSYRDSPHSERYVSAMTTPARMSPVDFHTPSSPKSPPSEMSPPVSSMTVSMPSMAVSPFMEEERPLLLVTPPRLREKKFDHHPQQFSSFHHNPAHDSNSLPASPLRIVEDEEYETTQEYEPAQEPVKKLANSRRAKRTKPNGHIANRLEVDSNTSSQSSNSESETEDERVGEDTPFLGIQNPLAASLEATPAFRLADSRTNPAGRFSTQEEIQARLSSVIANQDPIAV

[7] = test system: Neuregulin-1 EGF-like domain; test: small molecules binding NRG1 EGF domain – biochemical, small-molecule microarray, 635 nm fluorescence, primary screen (AID 1081); conditions: higher = more signal;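 further: binding of the protein to compounds printed on small-molecule microarray slides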
[8] = FRG1 expression reporter modulators in myotubes – cell-based, C2C12 myotubes, firefly/Renilla luciferase, luminescence, FRG1 inhibition for FSHD, primary screen (AID 1084); conditions: FRG1 promoter luciferase, higher = more signal, called active from +8 up or from −8 down
[9] = small molecules captured by biotinylated probe aFST – biochemical, small-molecule microarray, fluorescence 635/667, stem cell growth factor project, primary screen (AID 1086); conditions: higher = more signal;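 further: score merges 667 nm fluorescence with signal-to-noise of each printed compound spot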
[10] = binders of probe aHhip on microarray, primary screen, stem cell growth factor project, biochemical, small-molecule microarray, fluorescence 635/667 (AID 1087); conditions: higher = more signal;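 further: score merges spot fluorescence at 667nm with spot signal to noise ratio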

Compound	composite z-score [1]	composite z-score [2]	composite z-score [3]	composite z-score [4]	composite z-score [5]	composite z-score [6]	composite z-score [7]	z-score [8]	composite z-score [9]	composite z-score [10]
CC(C)C[C@@H]1NC(=O)[C@H]2C[C@@H](C(=O)O)[C@@H](c3ccc(O)cc3)N2C1=O	1.29	1.31	-0.087	-0.211	-0.506	1.47	1.29	6.75 (inactive)	0.123	0.613
CC(C)NC(=O)[C@@]1(C)c2ccccc2C(=O)N(Cc2cc(F)cc(C(F)(F)F)c2)[C@H]1c1ccc(CO)cc1	0.0059	0.0214	0.0368	0.888	1.54	0.341	1.17	-1.31 (inactive)	0.298	-0.134
CC(C)OC(=O)C=C1C[C@@H](c2ccc(C#N)cc2)O[C@@H](c2ccc(C#N)cc2)O1	-0.475	0.334	0.235	1.01	1.68	1.64	1.21	0.0509 (inactive)	1.58	0.233
CCN1C(=O)[C@H]2[C@H]3[C@H](O)[C@H](O)CC(=NOC(C)CN4CCCCc5nc(C)c(C)cc54)[C@@H]3CC[C@H]2C1=O (stereo not given in full)	-0.698	0.532	-0.138	0.223	0.462	-0.531	-0.274	0.682 (inactive)	0.253	0.119
COC(=O)CC=C[C@@H](C)[C@@H](C=NO[C@@H](C)c1cc(-c2c(C)cc(C)cc2C)no1)OC	1.46	-1.99	-0.159	-0.806	-1.69	-0.674	-0.714	0.8 (inactive)	-0.358	-0.0672
C=CCN1C(=O)[C@]2(O[C@H](CCn3cc(CCO)nn3)[C@@H]([Si](C)(C)c3ccc(OC)cc3)[C@@H]2C)c2cc(N3CCOC3=O)ccc21	-0.0415	0.0421	-0.152	0.0622	-0.447	1.05	1.18	-3.36 (inactive)	-0.414	-0.261
CO[C@@H]1COC(=O)CCC[C@@H](C)[C@H](OC)COC(=O)CCC[C@H]1C	-0.298	0.743	-0.0982	0.219	0.633	-0.63	0.176	0.462 (inactive)	0.561	0.369
CCc1cc2c(nc1CC)CCN(CCC(C)=NOC[C@@H](O)COCc1ccco1)C2	0.394	2.81	-0.105	0.0103	0.95	-0.38	1.36	1.16 (inactive)	2.06	0.382
COc1ccccc1CN1C(=O)c2ccccc2[C@@]2(Cc3ccccc3N(C(C)C)C2=O)[C@@H]1c1ccc(CO)cc1	-0.111	-0.336	-0.186	-0.689	-0.294	-0.0492	-0.723	-2.45 (inactive)	0.351	-0.374
CC[C@@H](c1ccccc1)n1c(=O)n2n(c1=O)[C@H]1[C@H](O)[C@@H]3O[C@@H]3C(=NOCC(C)C)[C@H]1CC2	-0.427	0.428	-0.119	0.0304	0.409	-0.0258	0.493	0.0491 (inactive)	0.0308	-0.0994
CCCNC(=O)OC[C@H]1O[C@H](CCON=CC[C@@H]2C=C[C@H](OC(C)=O)[C@@H](COC(C)=O)O2)C=C[C@@H]1Oc1ccc(OC)cc1	-0.458	0.453	-0.112	0.423	0.605	-0.367	0.576	0.335 (inactive)	0.014	-0.134
COCCOC(=O)N1C(=O)[C@@]2(c3ccccc31)[C@H](C(N)=O)[C@H]1C(=O)O[C@H](c3ccccc3)[C@H](c3ccccc3)N1[C@@H]2c1ccccc1OCCO	0.0407	1.67	0.147	0.937	0.899	1.42	1.11	-0.732 (inactive)	0.521	0.234
Cn1c(=O)n2n(c1=O)[C@H]1[C@H](O)[C@@H]3O[C@@H]3C(=NOC[C@@H](O)COCc3ccco3)[C@H]1CC2	-0.319	0.614	-0.0538	0.296	0.515	-0.218	0.276	-0.532 (inactive)	0.0036	0.0373
CC(=O)OC[C@H]1O[C@H](CCON=C(C)CCN2CCc3nc(-c4ccccc4)c(-c4ccccc4)cc3C2)C=C[C@@H]1OC(C)=O	-0.195	0.472	-0.119	0.173	0.0174	0.266	0.454	1.23 (inactive)	-0.105	0.0749
COCCOC(=O)N1C(=O)[C@@]2(c3cc(C#Cc4ccc(OC)cc4)ccc31)[C@H](c1ccc(O)cc1)N1[C@H](c3ccccc3)[C@H](c3ccccc3)OC(=O)[C@H]1[C@@H]2C(N)=O	-0.513	0.258	-0.031	0.602	1.35	1.17	1.26	0.497 (inactive)	0.674	0.291
CC(CCN1CCc2nc(-c3ccccc3)c(-c3ccccc3)cc2C1)=NO[C@H](C)c1cn([C@@H]2COC[C@H]2O)nn1	-0.388	1.4	-0.0867	0.259	0.295	0.646	1.03	-0.203 (inactive)	0.133	-0.0237
COc1ccc([Si](C)(C)[C@H]2[C@H](CCO)O[C@@]3(C(=O)N(Cc4cccc(NC(=O)[C@H](C)O)c4)c4ccccc43)[C@@H]2C)cc1	-0.456	0.634	-0.101	0.136	0.612	0.84	1.22	-2.68 (inactive)	-0.0054	0.212
c1ccc(C2NCCc3c2[nH]c2ccccc32)cc1 (stereo not given)	0.136	0.548	0.0183	0.0913	-0.443	0.464	0.233	-0.151 (inactive)	-0.16	-0.128
COCCOC(=O)N1C(=O)[C@@]2(c3cc(C#Cc4ccc(OC)cc4)ccc31)[C@H](C(=O)N1CCN(c3ncccn3)CC1)[C@H]1C(=O)O[C@H](c3ccccc3)[C@H](c3ccccc3)N1[C@@H]2c1ccc(OCCO)cc1	0.367	-0.473	-0.006	0.3	1.35	0.458	0.703	0.726 (inactive)	0.383	0.28
O=C1[C@H]2[C@H]3[C@H](O)[C@H](O)CC(=NOCc4ccccc4)[C@@H]3CC[C@H]2C(=O)N1Cc1ccccc1	-0.226	0.304	-0.125	0.264	0.758	-0.0975	0.272	0.341 (inactive)	0.281	-0.0672
CC1CC/C=C\[C@H]2OC34C=CCN(Cn5nnc6ccccc65)C(=O)[C@H]3N(CCO)C(=O)[C@@H]4C2C(=O)O1 (stereo not given in full)	0.398	1.96	-0.0778	-0.181	-1.29	1.52	1.43	-0.203 (inactive)	-0.655	-0.0324
C#CCCCON=C1C[C@@H](O)[C@@H](O)[C@@H]2[C@@H]3C(=O)N(c4cccc(Oc5ccccc5)c4)C(=O)[C@@H]3CC[C@@H]12	-0.456	-0.666	-0.0296	0.967	0.88	1.44	0.598	0.407 (inactive)	0.319	-0.334
NC(=O)NCC#Cc1ccc2c(c1)[C@]1(C(=O)N2)[C@H](c2ccc(O)cc2)N2[C@H](c3ccccc3)[C@H](c3ccccc3)OC(=O)[C@H]2[C@@H]1C(=O)N1CCCCCCC1	2.38	-0.206	0.242	0.122	0.617	0.467	0.839	-1.21 (inactive)	2.31	0.257
CCN1C(=O)[C@H]2[C@H]3[C@H](O)[C@H](O)CC(=NO[C@@H]4O[C@H](CO)[C@@H](O)[C@H](O)[C@H]4O)[C@@H]3CC[C@H]2C1=O	-0.0837	0.0566	-0.211	-0.078	-1.21	0.485	-1.11	0.183 (inactive)	-0.402	0.354
CCc1cc2c(nc1CC)CCN(CCC(C)=NOC(C)CN1CCCc3nc(C)c(C)cc31)C2 (stereo not given)	0.271	1.29	0.131	0.16	1.35	0.408	1.17	1.04 (inactive)	1.15	1.17
CCOC(=O)CCN1C(=O)[C@H]2[C@H]3[C@H](O)[C@H](O)CC(=NNC(=O)OCc4ccc(OC)cc4)[C@@H]3CC[C@H]2C1=O	-0.468	0.336	-0.15	0.0569	0.0846	0.863	0.574	0.455 (inactive)	0.15	0.251
CCCCc1nc2c(c3c1C[C@H](C)OC3)CN(CCC(C)C)CC2	-0.578	0.252	-0.0687	0.509	1.16	0.788	1.17	0.607 (inactive)	0.295	-0.199
